From paper PMC5540273 (PLoS ONE, 2017)

tested on: TRPM6; details: concentration: 1 μM, replicates: in singlicate; n = 1
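Also: KINOMEscan kinase panel screen.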

Question: For Cl.c1ccc(Cn2cnc3cc(Nc4ncnc5ccccc45)ccc32)cc1 [GW272142], which “%Inh” value is on record?
Answer: 0%

Question: For O=C(Nc1ccc2c(c1)OCO2)NC1CCN(c2ccnc(NCc3ccc(F)cc3)n2)CC1 [GSK1379859], which “%Inh” value is on record?
Answer: 47%

Question: With CCn1c(-c2ccoc2)nc2cnccc21 [SB-733887] as the compound, how does the “%Inh” value read?
Answer: 52%

Question: With COc1cc2nccc(Nc3ccc(OCc4ccc(NC(C)=O)cc4)cc3)c2cc1OC.Cl [GW440135] as the compound, how does the “%Inh” value read?
Answer: 3%

Question: For CCC(=O)c1c(-c2ccccc2)c2cc(Cl)ccc2c(=O)n1Cc1cc(S(C)(=O)=O)n(CC(F)F)n1, which “%Inh” value is on record?
Answer: 10%

Question: Nc1nc(-c2ccccc2F)c(-c2ccnc3ccccc23)s1 [GW560459] was tested. Which “%Inh” value did it give?
Answer: 32%

Question: With COc1ccc(-c2coc3ccc(-c4nnc(SCc5cccc(C#N)c5)o4)cc23)cc1 as the compound, how does the “%Inh” value read?
Answer: 0%

Question: CCn1c(-c2nonc2N)nc2ccccc21 [SB-693162/GW549034] was tested. Which “%Inh” value did it give?
Answer: 0%

Question: For Nc1ncnc2c1ncn2-c1cccc(F)c1 [SKF-97560], which “%Inh” value is on record?
Answer: 74%

Question: For COc1cc2ncn(-c3cc(OCc4ccc(S(C)(=O)=O)cc4)c(C(N)=O)s3)c2cc1OC [GW869979], which “%Inh” value is on record?
Answer: 0%

Question: Cc1c(Cn2c(C)nn3c(=O)cc(N4CCO[C@H](C)C4)nc23)cccc1C(F)(F)F [GSK2373690] was tested. Which “%Inh” value did it give?
Answer: 0%

Question: For COC(=O)c1c(-c2ccccc2)c2cc(Br)ccc2c(=O)n1Cc1ccc(S(C)(=O)=O)cc1, which “%Inh” value is on record?
Answer: 2%

Question: With COc1cc2ncn(-c3cc(OCc4ccncc4Br)c(C(N)=O)s3)c2cc1OC [GW854278] as the compound, how does the “%Inh” value read?
Answer: 0%

Question: O=C1NC(=O)C(c2ccccc2)=C1Nc1cccc(O)c1 [SB-390534] was tested. Which “%Inh” value did it give?
Answer: 0%

Question: For COc1ccc(CNC(=O)NC2CCN(c3ccnc(Nc4ccc(F)cc4)n3)C2)cc1 (centres unmarked) [GSK1379706], which “%Inh” value is on record?
Answer: 4%

Question: How did the “%Inh” value turn out when COc1cc2nccc(Nc3cccc(Oc4ccccc4)c3)c2cc1OC.Cl [GW284543] was run?
Answer: 11%

Question: Which “%Inh” value does the source give for Cc1nnc(-c2ccc(C)c(-c3ccc(C(=O)O)cc3)c2)o1 [GW608005] here?
Answer: 1%

Question: Which “%Inh” value does the source give for Cc1cccc(-c2nc(Nc3ccc4c(cnn4C)c3)c3ccccc3n2)n1 [GW876731] here?
Answer: 0%

Question: With Cc1nc(N(C)[C@H]2CN(C(=O)CC#N)CC[C@H]2C)c2cc[nH]c2n1 as the compound, how does the “%Inh” value read?
Answer: 0%

Question: For COc1cc(Nc2ccnc3ccc(C(F)(F)F)cc23)cc(OC)c1OC [GW577382], which “%Inh” value is on record?
Answer: 0%

Question: Which “%Inh” value does the source give for COc1cccc(-n2cnc3c(N)ncnc32)c1 [SKF-97416] here?
Answer: 65%

Question: How did the “%Inh” value turn out when COc1ccc(-c2cc3c(C)nc(N)nc3n([C@H]3CC[C@H](OCCO)CC3)c2=O)cn1 was run?
Answer: 0%

Question: How did the “%Inh” value turn out when COc1cc2ncn(-c3cc(OCCCc4ccccc4)c(C(N)=O)s3)c2cc1OC [GSK205189] was run?
Answer: 0%

Question: CN1C(=O)C(Nc2ccccc2)=C(c2ccccc2)C1=O [SB-300079] was tested. Which “%Inh” value did it give?
Answer: 0%

Question: For O=C(NCc1cccs1)c1cc(C(=O)c2c(Cl)cccc2Cl)c[nH]1 [GW823670], which “%Inh” value is on record?
Answer: 0%

Question: Which “%Inh” value does the source give for CCCNC(=O)Nc1ccc(Oc2ncnc3ccn(C)c23)cc1 here?
Answer: 0%

Question: Which “%Inh” value does the source give for Nc1nccc2scc(-c3ccc4c(c3)CCN4C(=O)Cc3ccccc3)c12 [GSK2576924] here?
Answer: 13%

Question: With CCC(=O)c1c(-c2ccccc2)c2cc(Cl)ccc2c(=O)n1Cc1cc(S(C)(=O)=O)n(CCC(C)(C)O)n1 as the compound, how does the “%Inh” value read?
Answer: 18%

Question: Nc1nc(N)c2nc(-c3ccccc3)[nH]c2n1 [SKF-12778] was tested. Which “%Inh” value did it give?
Answer: 11%

Question: How did the “%Inh” value turn out when COc1ccc(-c2cc3c(C)nc(N)nc3n([C@H]3CC[C@H](O)CC3)c2=O)cn1 was run?
Answer: 0%

Question: With Cc1ccccc1COc1cc(-n2cnc3cc(Cl)ccc32)sc1C(N)=O [GW813349] as the compound, how does the “%Inh” value read?
Answer: 0%

Question: With COc1ccc(-n2cnc3c(N)ncnc32)cc1 [SKF-97236] as the compound, how does the “%Inh” value read?
Answer: 66%

Question: For COC(=O)c1c(-c2ccccc2)c2cc(C)ccc2c(=O)n1Cc1ccccc1, which “%Inh” value is on record?
Answer: 0%

Question: With O=C(Nc1n[nH]c2cc(-c3ccccc3F)ccc12)C1CC1 [SB-733371] as the compound, how does the “%Inh” value read?
Answer: 0%

Question: For COc1cc(Nc2nccc(N3CCC(NC(=O)C4COc5ccccc5O4)C3)n2)cc(OC)c1OC (centres unmarked) [GSK1379761], which “%Inh” value is on record?
Answer: 0%

Question: O=C(Nc1n[nH]c2nc(-c3ccccc3)c(Cl)cc12)C1CC1 [SB-734909] was tested. Which “%Inh” value did it give?
Answer: 29%

Question: Which “%Inh” value does the source give for O=c1cc(N2CCOCC2)nc2n(Cc3ccc(F)c(Cl)c3)ccn12 [GSK2297099] here?
Answer: 36%

tested on: TSSK1B; details: concentration: 1 μM, replicates: in singlicate; n = 1

Question: Cl.c1ccc(Cn2cnc3cc(Nc4ncnc5ccccc45)ccc32)cc1 [GW272142] was tested. Which “%Inh” value did it give?
Answer: 12%

Question: O=C(Nc1ccc2c(c1)OCO2)NC1CCN(c2ccnc(NCc3ccc(F)cc3)n2)CC1 [GSK1379859] was tested. Which “%Inh” value did it give?
Answer: 0%

Question: For CCn1c(-c2ccoc2)nc2cnccc21 [SB-733887], which “%Inh” value is on record?
Answer: 0%

Question: COc1cc2nccc(Nc3ccc(OCc4ccc(NC(C)=O)cc4)cc3)c2cc1OC.Cl [GW440135] was tested. Which “%Inh” value did it give?
Answer: 0%

Question: CCC(=O)c1c(-c2ccccc2)c2cc(Cl)ccc2c(=O)n1Cc1cc(S(C)(=O)=O)n(CC(F)F)n1 was tested. Which “%Inh” value did it give?
Answer: 0%

Question: For Nc1nc(-c2ccccc2F)c(-c2ccnc3ccccc23)s1 [GW560459], which “%Inh” value is on record?
Answer: 14%

Question: For COc1ccc(-c2coc3ccc(-c4nnc(SCc5cccc(C#N)c5)o4)cc23)cc1, which “%Inh” value is on record?
Answer: 0%

Question: How did the “%Inh” value turn out when CCn1c(-c2nonc2N)nc2ccccc21 [SB-693162/GW549034] was run?
Answer: 0%

Question: Which “%Inh” value does the source give for Nc1ncnc2c1ncn2-c1cccc(F)c1 [SKF-97560] here?
Answer: 22%

Question: For COc1cc2ncn(-c3cc(OCc4ccc(S(C)(=O)=O)cc4)c(C(N)=O)s3)c2cc1OC [GW869979], which “%Inh” value is on record?
Answer: 0%

Question: How did the “%Inh” value turn out when Cc1c(Cn2c(C)nn3c(=O)cc(N4CCO[C@H](C)C4)nc23)cccc1C(F)(F)F [GSK2373690] was run?
Answer: 0%

Question: COC(=O)c1c(-c2ccccc2)c2cc(Br)ccc2c(=O)n1Cc1ccc(S(C)(=O)=O)cc1 was tested. Which “%Inh” value did it give?
Answer: 0%

Question: With COc1cc2ncn(-c3cc(OCc4ccncc4Br)c(C(N)=O)s3)c2cc1OC [GW854278] as the compound, how does the “%Inh” value read?
Answer: 0%

Question: How did the “%Inh” value turn out when O=C1NC(=O)C(c2ccccc2)=C1Nc1cccc(O)c1 [SB-390534] was run?
Answer: 0%

Question: Which “%Inh” value does the source give for COc1ccc(CNC(=O)NC2CCN(c3ccnc(Nc4ccc(F)cc4)n3)C2)cc1 (centres unmarked) [GSK1379706] here?
Answer: 0%

Question: COc1cc2nccc(Nc3cccc(Oc4ccccc4)c3)c2cc1OC.Cl [GW284543] was tested. Which “%Inh” value did it give?
Answer: 11%

Question: How did the “%Inh” value turn out when Cc1nnc(-c2ccc(C)c(-c3ccc(C(=O)O)cc3)c2)o1 [GW608005] was run?
Answer: 10%

Question: How did the “%Inh” value turn out when Cc1cccc(-c2nc(Nc3ccc4c(cnn4C)c3)c3ccccc3n2)n1 [GW876731] was run?
Answer: 3%

Question: How did the “%Inh” value turn out when Cc1nc(N(C)[C@H]2CN(C(=O)CC#N)CC[C@H]2C)c2cc[nH]c2n1 was run?
Answer: 0%

Question: COc1cc(Nc2ccnc3ccc(C(F)(F)F)cc23)cc(OC)c1OC [GW577382] was tested. Which “%Inh” value did it give?
Answer: 0%

Question: How did the “%Inh” value turn out when COc1cccc(-n2cnc3c(N)ncnc32)c1 [SKF-97416] was run?
Answer: 0%

Question: Which “%Inh” value does the source give for COc1ccc(-c2cc3c(C)nc(N)nc3n([C@H]3CC[C@H](OCCO)CC3)c2=O)cn1 here?
Answer: 2%

Question: COc1cc2ncn(-c3cc(OCCCc4ccccc4)c(C(N)=O)s3)c2cc1OC [GSK205189] was tested. Which “%Inh” value did it give?
Answer: 0%

Question: CN1C(=O)C(Nc2ccccc2)=C(c2ccccc2)C1=O [SB-300079] was tested. Which “%Inh” value did it give?
Answer: 0%

Question: For O=C(NCc1cccs1)c1cc(C(=O)c2c(Cl)cccc2Cl)c[nH]1 [GW823670], which “%Inh” value is on record?
Answer: 18%

Question: How did the “%Inh” value turn out when CCCNC(=O)Nc1ccc(Oc2ncnc3ccn(C)c23)cc1 was run?
Answer: 0%

Question: With Nc1nccc2scc(-c3ccc4c(c3)CCN4C(=O)Cc3ccccc3)c12 [GSK2576924] as the compound, how does the “%Inh” value read?
Answer: 0%

Question: Which “%Inh” value does the source give for CCC(=O)c1c(-c2ccccc2)c2cc(Cl)ccc2c(=O)n1Cc1cc(S(C)(=O)=O)n(CCC(C)(C)O)n1 here?
Answer: 0%

Question: For Nc1nc(N)c2nc(-c3ccccc3)[nH]c2n1 [SKF-12778], which “%Inh” value is on record?
Answer: 0%

Question: Which “%Inh” value does the source give for COc1ccc(-c2cc3c(C)nc(N)nc3n([C@H]3CC[C@H](O)CC3)c2=O)cn1 here?
Answer: 0%

Question: Cc1ccccc1COc1cc(-n2cnc3cc(Cl)ccc32)sc1C(N)=O [GW813349] was tested. Which “%Inh” value did it give?
Answer: 3%

Question: How did the “%Inh” value turn out when COc1ccc(-n2cnc3c(N)ncnc32)cc1 [SKF-97236] was run?
Answer: 11%

Question: How did the “%Inh” value turn out when COC(=O)c1c(-c2ccccc2)c2cc(C)ccc2c(=O)n1Cc1ccccc1 was run?
Answer: 0%

Question: How did the “%Inh” value turn out when O=C(Nc1n[nH]c2cc(-c3ccccc3F)ccc12)C1CC1 [SB-733371] was run?
Answer: 0%

Question: How did the “%Inh” value turn out when COc1cc(Nc2nccc(N3CCC(NC(=O)C4COc5ccccc5O4)C3)n2)cc(OC)c1OC (centres unmarked) [GSK1379761] was run?
Answer: 0%

Question: Which “%Inh” value does the source give for O=C(Nc1n[nH]c2nc(-c3ccccc3)c(Cl)cc12)C1CC1 [SB-734909] here?
Answer: 0%

Question: How did the “%Inh” value turn out when O=c1cc(N2CCOCC2)nc2n(Cc3ccc(F)c(Cl)c3)ccn12 [GSK2297099] was run?
Answer: 0%
